This is part of a sample that, as a whole, favours compounds with a hit. Of some 79,000 tested, about 15% had one in any assay. Activity calls are given as the source filed them. No stated cut-off is given here; in the data, active means growth inhibition above about 70%; inactive means the rest.
Test: NCI Yeast Anticancer Drug Screen. Data for the rad50 strain (AID 155);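 further: 0% = growth of vehicle-only cultures of the same strain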
Details: S. cerevisiae rad50 strain growth inhibition; at 33.0 µM; stronger effect = higher value
Procedure, shortened: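 Readout: growth inhibition relative to vehicle-treated cultures. Compound exposure was carried out in a genetically defined yeast strain deficient in DNA damage repair.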

Q: For `CN(C)c1ccc(C2CC(C)(O)Oc3cc4c(cc32)OCO4)cc1` (stereo not drawn), which growth inhibition is on record?
A: 12% (inactive)

Q: Which growth inhibition does the source give for `O=P(NC1CCCCC1)(OCc1ccccc1)OCc1ccccc1` here?
A: 19% (inactive)

Q: For `COc1oc(C(=O)NC2CCCCC2)c(-c2ccc(Cl)cc2)c1S(=O)(=O)c1ccccc1`, which growth inhibition is on record?
A: 83% (active)

Q: Which growth inhibition does the source give for `C[Si](C)(C)/C=C/CCNC(C#N)c1ccccc1` (stereo not drawn) here?
A: 10% (inactive)

Q: For `CCOc1ccc(NC(=O)C2=C(C)NC(C)=C(C(=O)Nc3ccc(OCC)cc3)C2c2cccc([N+](=O)[O-])c2)cc1`, which growth inhibition is on record?
A: 39% (inactive)

Q: For `CN(C)CCOC1(Cc2ccc(F)cc2)CCC(C(C)(C)C)CC1` (stereo not drawn), which growth inhibition is on record?
A: 53% (inactive)

Q: With `CC1(C)CC(=O)C(/C=N/c2nc(-c3ccccc3)cs2)=C(O)C1` as the compound, how does the growth inhibition read?
A: 40% (inactive)

Q: For `CC(=O)Nc1ccc2c(c1)Cc1cc(N=C3C=CC(=O)O3)ccc1-2`, which growth inhibition is on record?
A: 99% (active)

Q: Which growth inhibition does the source give for `O=C1C=C(Cl)C(=O)C(c2ccc(Cl)cc2)=C1` here?
A: 97% (active)

Q: Which growth inhibition does the source give for `CNCCCNc1c2ccccc2nc2cccc([N+](=O)[O-])c12` here?
A: 93% (active)

Q: With `CCCCCCCCCCCC(O)S(=O)(=O)O` (stereo not drawn) as the compound, how does the growth inhibition read?
A: 2% (inactive)

Q: For `CC(C)OC(=O)c1ccc(CCc2cc(O)c(Br)cc2O)cc1`, which growth inhibition is on record?
A: 98% (active)

Q: Which growth inhibition does the source give for `CCc1cc(O)c(Cl)c(C)c1Cl` here?
A: 43% (inactive)

Q: With `C(=Nc1ccc(-c2cc(-c3ccccc3)nc3ccc4ccccc4c23)cc1)c1ccccc1` as the compound, how does the growth inhibition read?
A: 52% (inactive)

Q: With `CSc1nc(C)c(CCOC(C)=O)c(N=P(c2ccccc2)(c2ccccc2)c2ccccc2)n1` as the compound, how does the growth inhibition read?
A: -1% (inactive)

Q: With `CS(=O)(=O)SCc1ccc([N+](=O)[O-])cc1` as the compound, how does the growth inhibition read?
A: 99% (active)

Q: With `COC1=C(OC)C(=O)C(Sc2ccc3ccccc3c2)=CC1=O` as the compound, how does the growth inhibition read?
A: 92% (active)

Q: With `COc1nc2c(c(=O)n1C)N=C(c1ccccc1)[C@H](C(CC(=O)c1ccccc1)c1ccccc1)C(c1ccccc1)N2` (stereo partly drawn) as the compound, how does the growth inhibition read?
A: 21% (inactive)

Q: Which growth inhibition does the source give for `Cc1cc(-c2cc(C)c(O)c(C(C)(C)C)c2)cc(C(C)(C)C)c1O` here?
A: 52% (inactive)

Q: Which growth inhibition does the source give for `Nc1cc(N)c(N=Nc2cccc3c(S(=O)(=O)O)cccc23)cc1N=Nc1cc([N+](=O)[O-])ccc1O` here?
A: 6% (inactive)

Q: For `Nc1ccc(F)cc1S`, which growth inhibition is on record?
A: 61% (inactive)

Q: For `Brc1ccccc1-c1ncc(-c2ccccc2)o1`, which growth inhibition is on record?
A: 66% (inactive)

Q: Which growth inhibition does the source give for `COc1cc(C2SCC(=O)N2c2ccc(-c3ccc(-n4c(-c5ccccc5)nc5ccccc5c4=O)cc3)cc2)ccc1O` (stereo not drawn) here?
A: 8% (inactive)

Q: For `Nc1ncnc2c1ncn2C1OC(CO)CC1O` (stereo not drawn), which growth inhibition is on record?
A: 76% (active)

Q: With `COc1cc(CSc2ccc(O)cc2)cc(O)c1O` as the compound, how does the growth inhibition read?
A: 6% (inactive)

Q: With `CCOC(=O)C1N=[N+](c2ccccc2)C(=O)/C1=C\n1c(=S)[nH]c2ccc([N+](=O)[O-])cc21` (stereo not drawn) as the compound, how does the growth inhibition read?
A: 3% (inactive)

Q: For `CNC(=O)OCc1c(COC(=O)NC)c2n(c1C)-c1ccc(OC)cc1CCC2`, which growth inhibition is on record?
A: 95% (active)

Q: With `O=C(NNc1ccccc1)c1ccc(Cl)c(Cl)c1` as the compound, how does the growth inhibition read?
A: 21% (inactive)

Q: For `C[C@]12CC[C@H](O)CC1=CC[C@@H]1C2CC[C@]2(C)C(=O)NC(=O)CC12` (stereo partly drawn), which growth inhibition is on record?
A: 53% (inactive)

Q: Which growth inhibition does the source give for `CCCC/C=C/C(C)(C(=O)OCC)C(=O)OCC` here?
A: 0% (inactive)

Q: Which growth inhibition does the source give for `CCc1c(Cl)c(C)cc(O)c1Cl` here?
A: 23% (inactive)

Q: With `O=C(/C=C(/c1ccccc1)N1CCCCC1)c1ccccc1` as the compound, how does the growth inhibition read?
A: 11% (inactive)

Q: Which growth inhibition does the source give for `CCCC(=O)Oc1ccc(/C=N/NC(N)=S)nc1` here?
A: -7% (inactive)

Q: Which growth inhibition does the source give for `CCc1nc2ccc(NCCN(C)C)c3c(=O)c4ccccc4n1c23` here?
A: 89% (active)

Q: Which growth inhibition does the source give for `Cc1sc2ccc3ccccc3c2[n+]1C` here?
A: 15% (inactive)

Q: For `COc1c(O)c(C=O)c(Br)c(C=O)c1O`, which growth inhibition is on record?
A: 47% (inactive)

Q: For `Cc1ccc(Cl)cc1NC(=O)OCCN(C)C(=O)Nc1cc(Cl)ccc1C`, which growth inhibition is on record?
A: -31% (inactive)

Q: With `Cc1nc2ccccc2nc1NNc1ccccc1` as the compound, how does the growth inhibition read?
A: 46% (inactive)
